# Sm TGR inh: S. mansoni TGR enzyme inhibition; Q962Y6; purified TGR, DTNB reduction, TNB absorbance 405 nm; Potency, µM (titrated, usually from 114 µM), most hits filed as inhibitors; 360,000 compounds, 3% hits; AID 485364; note: nearly all actives have a fitted effect of over 60% in size
#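 TGR 20 nM + NADPH 100 uM (dispensed conc.), cpd preinc 15 min RT; start with NADPH (500 uM addition) then DTNB (15 mM addition). Kinetic TNB absorbance, 405 nm filter. Four-parameter Hill fit across titration.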
# RE007 growth inh: less growth of the S. pombe RE007 Vpr strain. S. pombe RE007 Vpr strain, BacTiter-Glo ATP luminescence, 24 h. Potency, µM (series often up to 92.2 µM), most hits filed as inhibitors. 360,000 compounds, 0.21% hits. AID 651644; active = well fitted falling curve with a large enough effect; inconclusive = small, poorly fitted or top-dose-only effect; inactive = no such curve, though single readings can be large or run the other way; note: nearly all actives have a fitted effect of over 50% in size
#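 Fission yeast RE007 carrying one integrated HIV-1 vpr copy, seeded at OD 0.01 in PMG+AL medium with 23 nL pinned compound. Grown 24 h at 30 degrees; viability read by BacTiter-Glo luminescence after 5 min.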
# Tb PYK inh: blocks Trypanosoma brucei pyruvate kinase; TbPYK enzyme, Kinase-Glo Plus ATP luminescence, 45 min; Q57TT1; Potency, µM (series often up to 76.8 µM), usual class: inhibitors; 410,000 compounds, 0.12% hits; AID 624173; note: nearly all actives have a fitted effect of over 50% in size
#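 Enzyme and substrate buffer are dispensed first and compound is pin-transferred. ADP at 130 uM final then starts the reaction, which runs 45 min at room temperature. Detection reagent is added for 10 min before luminescence is imaged.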
# FMDV antiviral: blocks foot and mouth disease virus | 410,000 compounds, 1.2% hits | Potency, µM (top dose mostly 57.9 µM), hits mostly inhibitors | FMDV antiviral cell-based qHTS | AID 1159524; calls by dose curve; tested in HEK293T cells; note: read-out not given here; nearly all actives have a fitted effect of over 45% in size
# Hits are given with their value; n = inactive; u = inconclusive; x = not tested or not shown; [ ] = remark or other dose. This is a sample that favours compounds with a hit; in the whole collection about 3.7% have one here. Unless noted, calls come from the whole dose curve; as a rule, active = well fitted curve in the direction sought with a large enough effect; inconclusive = small, poorly fitted or top-dose-only effect, or another doubt; inactive = no such curve, though single readings can be large; an effect the other way counts as inactive or inconclusive.
SMILES,Sm TGR inh,RE007 growth inh,Tb PYK inh,FMDV antiviral
COc1ccc(C(=O)NCCN2Cc3cc(C)ccc3OC(C)C2)c(OC)n1 (stereo not drawn),x,x,x,n
COc1ccc(-c2noc(-c3ccc(NCc4ccccc4OC)c([N+](=O)[O-])c3)n2)cc1,n,x,n,n
COc1ccccc1CN1C(=O)[C@@H]2Cc3c([nH]c4ccccc34)C(C)(C)N2C1=O,x,x,n,28.2µM
O=C(COC(=O)C1CC(=O)N(Cc2ccco2)C1)Nc1ccc(F)cc1F (stereo not drawn),x,n,n,n
N#Cc1ccc(C(=O)CN2CCN(c3ccccc3)CC2)cc1,7.1µM,n,n,n
Cc1ccc(NC(=O)CC2SC3=NCCN3C2=O)cc1 (stereo not drawn),7.9µM,5µM,n,n
NC(=O)c1ccccc1NC(=O)C1CCCN(c2ncnc3onc(-c4ccc(F)cc4)c23)C1 (stereo not drawn),n,x,n,n
CSc1ccc(CNC(=O)C2CCN(c3nnc(-n4cccc4CNc4ccc(C)cc4)s3)CC2)cc1,n,x,n,n
CCCc1cnc2c(c1SCC(=O)N(C)c1ccccc1)c(=O)n(C)c(=O)n2C,n,x,n,n
O=C(/C=C/c1ccco1)N(Cc1ccc(Cl)cc1)C1CCS(=O)(=O)C1 (stereo not drawn),3.16µM,n,n,n
S=C(NCCCN1CCOCC1)NN=C1c2ccccc2-c2ccccc21,x,n,n,u
COCCNC(=O)CCCn1c(SCC(=O)c2ccc(F)cc2)nc2c(sc3ccccc32)c1=O,n,x,n,n
Cc1ccc(-c2nc(CS(=O)CC(=O)NC3CCC(C)CC3)c(C)o2)cc1 (stereo not drawn),14µM,n,n,n
Cc1oc(-c2ccc(C(=O)Nc3ccc(F)cc3)cc2)nc1COc1ccccc1,n,x,n[15.4 µM],u
CC(O)c1nc(C(C)O)n(CC(=O)c2ccccc2)n1 (stereo not drawn),45µM,n,n,n
CC(C)CC(=O)/C=C/n1c(=S)oc2ccccc21,6.3µM,n,n,u
Cc1cc(SCC(=O)NC(=O)NCc2ccco2)nc2ccccc12,40µM,n,n,n
Cc1ccc2nc(N3CCN(c4ccccc4)CC3)c(C=O)c(=O)n2c1,44.7µM,n,n,n
CN(C)c1ccc(NC(=S)c2ccccn2)cc1,n,u,u,2.8µM
Cc1nc2ncccn2c1-c1csc(Nc2ccccc2)n1,n,n,n,u
Cc1[nH]c2ccccc2c1NC(=O)CN1CCN(C(=O)c2ccco2)CC1,32µM,n,n,n
Cc1oc(-c2ccc(Cl)cc2)nc1CS(=O)CC(=O)NC1CC1 (stereo not drawn),16µM,n,n,n
CCCCCCNC(=O)O[C@H]1Cn2c(=O)n(CCCCCC)c(=O)n2[C@@H]2CN(S(=O)(=O)c3ccc(C)cc3)C[C@]12O,x,n,n,u
S=C(Nc1ccc(Oc2ccccc2)cc1)Nc1cccnc1,u,n,n,n
O=C(COC(=O)C1(c2ccccc2F)CCCC1)NCc1ccc2c(c1)OCO2,n,n,n,n
SMILES,Sm TGR inh,RE007 growth inh,Tb PYK inh,FMDV antiviral
CCC(Sc1nc2nccnc2c(=O)n1Cc1ccc(F)cc1)C(=O)NC1CCCCC1 (stereo not drawn),n,x,n,n
O=C(CCc1nc(-c2cccs2)no1)Nc1cccc([N+](=O)[O-])c1,n,x,n,n
CCOC(=O)N1CCN(C(=O)c2ccc(-c3ccccc3OC)nc2N2CCC(N3CCCC(CO)C3)CC2)CC1 (stereo not drawn),x,x,x,n
Cc1ccc2nc(NC3=NC4(CCCC4)C4=C(CCCC4=O)N3)oc2c1,x,x,n,39.8µM
CC1=NN(c2nc3ccccc3[nH]2)C(=O)/C1=C/N(C)C,n,7.9µM,u,u
CCc1ccc(-c2nc(CS(=O)CC(=O)NCc3ccccc3)c(C)o2)cc1 (stereo not drawn),8.9µM,n,n,n
Cc1ccc(C(=O)N2CCN(c3ccc(NC(=S)NC(=O)c4cccs4)cc3)CC2)cc1,n,n,n,n
Cc1c([N+](=O)[O-])c(C(=O)N2CCCC2)nn1C,n,n,n,n
CCCCCCCN(C(=O)CCl)c1cccc(C)c1,u,n,n,28µM
COc1ccc(CCC(=O)NCCc2csc(-c3ccc(F)cc3)n2)cc1,n,x,n,n
COc1ccc(N2CCN(CC(=O)c3ccc(Cl)cc3)CC2)cc1,11µM,n,n,n
CN(C)c1ccc(CN(C(=O)c2cccs2)C2CCS(=O)(=O)C2)cc1 (stereo not drawn),n,n,n,n
CCOC(=O)C(=Cc1cc(=O)c(OC)co1)C(=O)OCC,u,n,u,8.9µM
COCCCNC(=O)c1cc2n(n1)CCCN(Cc1ccc(C)cc1)C2=O,n,x,n,n
CCOc1ccc(N2C(=O)CC(N3CCN(c4ccc([N+](=O)[O-])cc4)CC3)C2=O)cc1 (stereo not drawn),10µM,n,n,n
O=S(=O)(CC(CN1CCCC1)N1CCCC1)c1ccc2ccccc2c1 (stereo not drawn),15.8µM,n,n,n
CC(=O)[C@@]1(O)CC[C@@H]2[C@@H]3CCC4=CC(=O)CC[C@]4(C)[C@]3(F)[C@@H](O)C[C@@]21C,x,x,n,x
COc1cc(/C=C/C(=O)c2ccc(F)cc2)cc(OC)c1OC,x,n,n,25µM
COc1ccc(-n2c(O)c(/C=C3\C=Nc4ccc(Br)cc43)c(=O)[nH]c2=O)c(OC)c1,u,n,n,25µM
COP(=S)(OC)Oc1ccc(S(N)(=O)=O)cc1,x,x,n,x
CC(C)OCCCNc1ncnc2c1[nH]c1ccccc12,n,n,n,18µM
CCc1nc2sc3c(=O)[nH]cnc3c2c2c1CSC(C)(C)C2,35µM,n,n,n
COc1cc(OC)c(C(=O)/C=C/c2ccccc2)c(O)c1O,u,n,n,25µM
COC1=C(OC)C(=O)C(CCCCCCCCCCO)=C(C)C1=O,u,x,n,x
COCCCN(C(=O)c1cc(-c2ccco2)nc2ccccc12)c1c(N)n(Cc2ccccc2)c(=O)[nH]c1=O,16µM,n,n,n
SMILES,Sm TGR inh,RE007 growth inh,Tb PYK inh,FMDV antiviral
CC1(C)CC2(C)OC(=N)C1(C#N)C2(C#N)C#N (stereo not drawn),13µM,n,n,22µM
CCc1nn2c(=O)cc(COC(=O)c3ccc(NC(=O)C4CCCCC4)cc3)nc2s1,n,x,n,n
Cc1cccc(Nc2nc3c(s2)CCCC3)c1,n,25µM,n,n
CCOc1ccc(NC(=O)CN(c2ccc(CC)cc2)S(=O)(=O)c2c(C)noc2C)cc1,n,x,n,n
CCOCCn1ccc2c(OCC(=O)Nc3ccc(C(N)=O)cc3)cccc2c1=O,n,x,n,n
Cc1cc(C)cc(NC(=O)c2cccc(N3CCCS3(=O)=O)c2)c1,n,x,n,n
CCOC(=O)C(=Cc1ccc(N(C)C)cc1)C(=O)c1ccccc1,x,n,n,u

# Source: PubChem BioAssay
